Results on five compounds are retold here after PubChem BioAssay (NCATS).

Experiment [1] can be described thus: AP1 Signaling Pathway (AID 357; active = well fitted curve in either direction with a large enough effect, not every such curve was filed as active;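 note: ME-180 reporter cells stimulated with EGF at its EC50 level; % is set by controls: 0 for no effect and ±100 for the full control effect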). The essentials: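 In this screen, ME-180 cells in Opti-MEM with 0.5% dialyzed FBS received EC50 EGF and compound titrations for 5 h. AP-1 reporter beta-lactamase was detected via CCF4 ratio, giving AC50 for positive and negative modulators.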
Experiment [2] concerns the target Cytochrome P450 1A2 (Homo sapiens) (UniProt P05177). Description: p450-cyp1a2 (AID 410; calls by dose curve;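 note: -100% = full effect of reference inhibitor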). Summed up:
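Luminescent readout of luciferin formed from Luciferin-ME by human CYP1A2; data normalized against complete inhibition by 57 uM furafylline. Enzyme 20nM, substrate 100uM at Km, 100mM KPO4 buffer, 60 min reaction at room temperature.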

The nature of experiment [3]: NFAT Signaling Pathway (AID 444; active = well fitted curve in either direction with a large enough effect, not every such curve was filed as active;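 note: carbachol stimulus at about its EC50 of 1 µM final; % is set by controls: 0 for no effect and ±100 for the full control effect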). The conditions noted are these: Jurkat NFAT-bla M1, carbachol, beta-lactamase ratio, 5 h; at 17.2 µM (top of the series) unless noted. The essentials:
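Jurkat cells carrying an NFAT-driven β-lactamase reporter and co-transfected muscarinic M1 receptor were treated with compound plus carbachol (1 uM final, an EC50 level) for 5 h at 37 °C. CCF4 loading followed for 1 h at RT; 460/530 nm ratio gave %activity.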

Experiment [4] is described as follows: Stat Signaling Pathway (AID 446; active = well fitted curve in either direction with a large enough effect, not every such curve was filed as active;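 note: ME-180 cervical cancer cells given 40 pM IL-6 alongside compound; SIE-controlled beta-lactamase reporter measured as 460/530 nm FRET emission ratio; % is set by controls: 0 for no effect and ±100 for the full control effect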). Summed up:
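ME-180 SIE-bla cells; overnight plating; cpd + IL-6 40 pM, 5 h, 37 C; LiveBLAzer 2.5 h RT; 460/530 nm emission ratio. Normalized to 300 pM IL-6 and 125 nM JAK inhibitor controls.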

Experiment [5] deals with Glucocorticoid receptor (Homo sapiens) (UniProt P04150). Put plainly: GR-GFP Redistribution (AID 450;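 active = compounds whose dose series gives a full or clear partial fitted curve of increased nuclear translocation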; note: potency is the fitted concentration of half-maximal effect). To be noted: U2OS GR-GFP nuclear translocation, laser cytometry, 2 h.
Sequence of Glucocorticoid receptor (Homo sapiens) (P04150 whole entry, looked up): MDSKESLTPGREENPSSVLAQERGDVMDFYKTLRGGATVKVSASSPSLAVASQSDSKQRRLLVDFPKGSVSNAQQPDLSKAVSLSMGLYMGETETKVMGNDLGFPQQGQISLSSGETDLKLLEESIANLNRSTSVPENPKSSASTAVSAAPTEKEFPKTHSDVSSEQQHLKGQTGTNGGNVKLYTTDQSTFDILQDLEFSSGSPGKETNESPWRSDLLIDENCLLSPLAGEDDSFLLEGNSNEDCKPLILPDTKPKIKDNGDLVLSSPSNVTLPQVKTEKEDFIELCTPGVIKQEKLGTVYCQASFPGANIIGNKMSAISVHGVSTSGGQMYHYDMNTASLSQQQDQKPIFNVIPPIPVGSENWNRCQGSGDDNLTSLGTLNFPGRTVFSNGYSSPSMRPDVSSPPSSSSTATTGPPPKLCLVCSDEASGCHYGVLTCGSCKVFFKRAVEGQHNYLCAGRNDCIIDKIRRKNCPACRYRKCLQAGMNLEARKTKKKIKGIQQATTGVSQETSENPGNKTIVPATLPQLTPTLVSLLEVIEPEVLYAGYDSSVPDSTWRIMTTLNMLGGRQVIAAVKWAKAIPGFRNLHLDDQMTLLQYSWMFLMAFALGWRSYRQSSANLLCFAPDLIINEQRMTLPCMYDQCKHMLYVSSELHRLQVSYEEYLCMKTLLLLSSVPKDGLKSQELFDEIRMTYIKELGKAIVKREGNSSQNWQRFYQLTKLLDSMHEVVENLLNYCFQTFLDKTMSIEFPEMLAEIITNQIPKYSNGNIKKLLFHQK
Experiment [6] shares this target. Description: GR-EFC Redistribution (AID 451; calls by dose curve; note: potency is the fitted concentration of half-maximal effect). To be noted: CHO-K1 GR-EFC translocation, beta-gal luminescence, 2 h. Summed up:
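CHO-K1 cells stably expressing nuclear-localized β-gal enzyme acceptor and GR fused C-terminally to the enzyme donor fragment; ligand-driven nuclear translocation restores β-gal by complementation. Compounds titrated up to 46 uM final, 2 h at 37 °C; luminescence read.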

The target in experiment [7] is Mitogen-activated protein kinase 10 (Mus musculus) (UniProt Q61831). Description: JNK3 AlphaScreen Assay (AID 530; active = well fitted curve in either direction with a large enough effect, not every such curve was filed as active;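 note: kinase came from lysate of stimulated human HepG2 cells; signal reports phosphorylation of biotinylated GST-cJun 1-79 at Ser73 with 10 µM ATP; % is set by controls: 0 for no effect and ±100 for the full control effect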). The essentials: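 Inhibitors reduce antibody binding to phosphorylated biotin-cJun, lowering AlphaScreen luminescence. Lysates from HepG2 cells pre-activated by IL-1beta plus TNF-alpha supplied JNK3; compounds were titrated.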
For orientation: Bead proximity is the source of the signal in Alpha formats.

Experiment [8] has as its target 3',5'-cyclic-AMP phosphodiesterase 4B (Homo sapiens) (UniProt Q07343). Description: qHTS Assay for Inhibitors of PDE-IV (AID 607; active = well fitted activation curve with a large enough effect in the main read-out, with a control signal flat, not every such curve was filed as active; note: % of control where 0% means no effect). Summed up:
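ACTOne HEK293 cells carry a modified cAMP-gated CNG channel and express endogenous PDE4; plated 1000 cells/well, compounds up to 22.9 uM final. Membrane-potential dye fluorescence (ex 535/em 590) was read; parental cells received 10 uM forskolin + 100 uM RO 20-1724.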
(In general: In qHTS, concentration-response curves come from the screen itself.)

Experiment [9] can be described thus: qHTS Assay for Lipid Storage Modulators (AID 1519; calls by dose curve). The conditions noted are these: Drosophila S3 cells, BODIPY lipid droplet/cell ratio, laser cytometry, cells loaded with oleic acid; for activity change, negative = inhibition: at 25.7 µM (top of the series). The essentials: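 Cells seeded at 5,000 per well were treated with compounds over a concentration series and loaded with oleic acid (400 uM, as added). Lipid droplet fluorescence (488 nm excitation, 500-530 nm channel) was read by laser-scanning cytometry and normalized to 20 uM Triacsin C.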

Experiment [10] deals with Luciferin 4-monooxygenase (Photinus pyralis) (UniProt P08659). Put plainly: Biochemical firefly luciferase enzyme assay for NPC (AID 624030).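 Note: purified P. pyralis luciferase at 10 nM with luciferin and ATP substrate; 0% = DMSO and -100% = full luciferase inhibition by PTC124 control; nearly all actives have a fitted effect of over 70% in size.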 Summed up: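 Counter-screen for direct inhibition of the luciferase enzyme by approved-drug library compounds, run at 10 nM enzyme in 50 mM Tris acetate (final). Luminescence was read within 5 min of enzyme-buffer addition and normalized to PTC124 versus DMSO (0%).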
Sequence of Luciferin 4-monooxygenase (Photinus pyralis) (P08659 whole entry, looked up): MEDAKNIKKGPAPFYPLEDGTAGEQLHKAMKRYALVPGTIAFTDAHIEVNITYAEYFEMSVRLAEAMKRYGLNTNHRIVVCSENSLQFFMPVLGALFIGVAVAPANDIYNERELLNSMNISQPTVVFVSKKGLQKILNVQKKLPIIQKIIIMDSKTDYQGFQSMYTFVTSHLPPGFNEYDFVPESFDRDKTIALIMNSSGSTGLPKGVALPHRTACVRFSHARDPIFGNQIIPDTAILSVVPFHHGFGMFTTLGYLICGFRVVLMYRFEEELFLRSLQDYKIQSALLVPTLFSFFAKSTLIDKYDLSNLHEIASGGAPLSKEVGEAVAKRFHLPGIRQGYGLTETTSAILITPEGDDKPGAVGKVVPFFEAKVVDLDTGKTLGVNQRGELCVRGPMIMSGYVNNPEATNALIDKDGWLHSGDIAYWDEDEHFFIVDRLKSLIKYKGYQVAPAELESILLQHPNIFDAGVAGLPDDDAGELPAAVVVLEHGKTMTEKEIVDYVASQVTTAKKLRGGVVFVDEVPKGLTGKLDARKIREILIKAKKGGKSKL

A short description of experiment [11]: S16 Schwann cell viability assay (CellTiter-Glo assay) (AID 624031).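 Note: cellular ATP luminescence as a viability measure; plate controls were DMSO-treated cells for no effect and cell-free wells for full effect; nearly all actives have a fitted effect of over 70% in size.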 Summed up:
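This viability control uses native rat S16 Schwann cells grown in DMEM plus 10% FBS. After a 24 h compound treatment at 37 °C, CellTiter-Glo luminescence reports ATP content, scaled against DMSO-treated and cell-free wells.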

Experiment [12] is described as follows: qHTS profiling for inhibitors of Plasmodium falciparum proliferation (AID 504749).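 Note: 0% = DMSO vehicle and full inhibition = artemisinin control; nearly all actives have a fitted effect of over 60% in size.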 To be noted: P. falciparum in erythrocytes, SYBR Green DNA, 72 h, at 12.8 µM (top of the series). The essentials: (§1)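 Parasite proliferation within erythrocytes, 72 h exposure. Endpoint: SYBR Green I fluorescence after overnight lysis at room temperature. Controls: 0.29 uM artemisinin, DMSO.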

The subject of a further experiment is C2A. The description is as above. The conditions noted are these: P. falciparum in erythrocytes, SYBR Green DNA, 72 h; series mostly up to 12.8 µM. The essentials:
as §1

Another experiment has as its system CP191. Described as above. The conditions noted are these: P. falciparum in erythrocytes, SYBR Green DNA, 72 h; series mostly up to 12.8 µM. The essentials:
as §1

The test system of a further experiment is CP256. The description is as above. To be noted: P. falciparum in erythrocytes, SYBR Green DNA, 72 h; series mostly up to 12.8 µM. Summed up: as §1
The subject of the next experiment is CP262. The description is as above. To be noted: P. falciparum in erythrocytes, SYBR Green DNA, 72 h; series mostly up to 12.8 µM. The essentials: as §1
Another experiment concerns CP268. The experiment is described as above. To be noted: P. falciparum in erythrocytes, SYBR Green DNA, 72 h; series mostly up to 12.8 µM. Summed up: as §1
For another experiment, the system named is JCK. The description is as above. The conditions noted are these: P. falciparum in erythrocytes, SYBR Green DNA, 72 h; series mostly up to 12.8 µM. Summed up:
as §1

Another experiment relates to SC27B. Described as above. The conditions noted are these: P. falciparum in erythrocytes, SYBR Green DNA, 72 h; series mostly up to 12.8 µM. Summed up: as §1
Experiment [13] has as its target Ubiquitin carboxyl-terminal hydrolase 1 (Homo sapiens) (UniProt O94782). Put plainly: Inhibitors of USP1/UAF1: Pilot qHTS (AID 504865).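 Note: rhodamine fluorescence freed from ubiquitin-rhodamine substrate followed over time; top concentration of the series differs between compounds; % is set by controls: 0 for no effect and ±100 for the full control effect; nearly all actives have a fitted effect of over 35% in size.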 The essentials: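 Enzyme-free wells gave the negative control, while test wells held 1nM USP1/UAF1 preincubated with compound for 15 min at room temperature. Ub-Rho at 150nM final started the reaction, and fluorescence at 480/540 nm was recorded kinetically.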

[14] abbreviates: measured here: cell count channel max response.
The mark [15] stands for this setting: measured here: lipid channel max response.

Records with an inconclusive call do not appear. Calls of active or inactive are those of the source. Unless noted, calls come from the whole dose curve; as a rule, active = well fitted curve in the direction sought with a large enough effect; inconclusive = small, poorly fitted or top-dose-only effect, or another doubt; inactive = no such curve, though single readings can be large; an effect the other way counts as inactive or inconclusive.

Sequence of 3',5'-cyclic-AMP phosphodiesterase 4B (Homo sapiens) (Q07343 whole entry, looked up): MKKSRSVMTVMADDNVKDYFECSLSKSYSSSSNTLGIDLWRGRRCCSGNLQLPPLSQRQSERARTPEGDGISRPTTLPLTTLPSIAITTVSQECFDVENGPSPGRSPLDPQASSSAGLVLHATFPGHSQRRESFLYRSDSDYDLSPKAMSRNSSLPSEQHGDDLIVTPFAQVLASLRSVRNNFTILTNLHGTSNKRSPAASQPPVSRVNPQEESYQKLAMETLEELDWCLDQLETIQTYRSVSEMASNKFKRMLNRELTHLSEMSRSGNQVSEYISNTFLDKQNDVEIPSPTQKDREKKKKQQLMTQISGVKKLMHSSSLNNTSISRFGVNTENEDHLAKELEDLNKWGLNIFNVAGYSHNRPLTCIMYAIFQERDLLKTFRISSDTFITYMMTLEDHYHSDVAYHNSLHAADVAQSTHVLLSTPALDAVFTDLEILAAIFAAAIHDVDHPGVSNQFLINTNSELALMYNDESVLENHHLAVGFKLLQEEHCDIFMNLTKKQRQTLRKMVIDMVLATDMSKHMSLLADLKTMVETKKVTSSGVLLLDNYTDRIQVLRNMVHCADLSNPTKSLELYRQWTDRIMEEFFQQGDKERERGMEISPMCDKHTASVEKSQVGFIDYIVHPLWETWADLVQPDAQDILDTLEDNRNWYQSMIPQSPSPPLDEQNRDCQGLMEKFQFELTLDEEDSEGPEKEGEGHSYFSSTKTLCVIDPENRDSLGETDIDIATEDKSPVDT
Sequence of Ubiquitin carboxyl-terminal hydrolase 1 (Homo sapiens) (O94782 whole entry, looked up): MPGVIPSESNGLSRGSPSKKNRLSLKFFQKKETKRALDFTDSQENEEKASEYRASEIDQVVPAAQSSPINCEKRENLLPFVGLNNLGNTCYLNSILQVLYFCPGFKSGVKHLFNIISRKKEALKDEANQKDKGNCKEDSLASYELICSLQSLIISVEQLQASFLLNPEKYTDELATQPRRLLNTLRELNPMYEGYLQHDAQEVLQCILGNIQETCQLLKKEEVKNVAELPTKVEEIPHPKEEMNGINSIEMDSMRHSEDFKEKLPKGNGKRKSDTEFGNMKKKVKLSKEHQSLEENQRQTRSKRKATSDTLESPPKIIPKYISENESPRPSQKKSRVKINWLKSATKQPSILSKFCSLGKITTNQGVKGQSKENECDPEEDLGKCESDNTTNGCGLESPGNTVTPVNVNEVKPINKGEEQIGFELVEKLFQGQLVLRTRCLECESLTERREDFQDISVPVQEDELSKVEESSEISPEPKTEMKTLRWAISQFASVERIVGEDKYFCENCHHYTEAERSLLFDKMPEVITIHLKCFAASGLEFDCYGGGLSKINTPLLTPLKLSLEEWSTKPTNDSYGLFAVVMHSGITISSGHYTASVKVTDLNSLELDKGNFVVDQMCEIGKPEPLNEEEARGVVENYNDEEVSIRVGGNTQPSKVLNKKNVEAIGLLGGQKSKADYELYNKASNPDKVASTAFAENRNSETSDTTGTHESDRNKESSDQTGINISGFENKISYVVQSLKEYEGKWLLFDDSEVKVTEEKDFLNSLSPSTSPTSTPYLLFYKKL
Sequence of Cytochrome P450 1A2 (Homo sapiens) (P05177 whole entry, looked up): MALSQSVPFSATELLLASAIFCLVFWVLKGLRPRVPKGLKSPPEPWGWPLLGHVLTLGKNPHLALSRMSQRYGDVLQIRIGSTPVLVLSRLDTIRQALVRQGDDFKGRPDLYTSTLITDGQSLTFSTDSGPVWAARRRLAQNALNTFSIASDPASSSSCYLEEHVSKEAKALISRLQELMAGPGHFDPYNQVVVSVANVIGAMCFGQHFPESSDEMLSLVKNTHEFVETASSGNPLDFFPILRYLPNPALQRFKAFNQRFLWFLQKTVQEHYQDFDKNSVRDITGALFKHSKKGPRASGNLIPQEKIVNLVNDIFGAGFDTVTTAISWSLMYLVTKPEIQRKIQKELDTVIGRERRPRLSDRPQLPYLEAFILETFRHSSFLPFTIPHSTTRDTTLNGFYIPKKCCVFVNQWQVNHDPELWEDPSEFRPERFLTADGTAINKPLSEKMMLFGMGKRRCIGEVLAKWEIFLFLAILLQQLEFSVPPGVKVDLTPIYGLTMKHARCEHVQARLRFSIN

As for `C[N+]12CCC(CC1)[C@@H](OC(=O)C(O)(c1ccccc1)c1ccccc1)C2`, the outcome in experiment [1], in experiment [4], in [8] and in experiment [11] was inactive. For the same compound, the Potency entry (in experiment [2]; in [7]; in [10]; in the experiment on C2A; in the experiment with CP191; in the experiment with CP256) was “inactive” in each case. Further, the Potency entry in the experiment with CP262, with CP268, in the experiment on JCK and in the experiment on SC27B was “inactive” each time. In addition, the activity change, negative = inhibition in experiment [3] is -57.3% (active); in [9] it was -3.29% (inactive). The Potency in experiment [5] and in experiment [6] was > 20.6 µM (inactive) throughout. Also, the figures for the max response in experiment [9] (setting [14]) and in [9] (setting [15]) were -12.1% and -15%, respectively. In addition, the activity, negative = inhibition was 11.6% (inactive) in experiment [12] (parasite line A) and 16% (inactive) in [12] (parasite line B).
Turning to `Cc1ccccc1N1C(=O)c2cc(S(N)(=O)=O)c(Cl)cc2N[C@H]1C`, the result in [1], in experiment [4] and in [8] was inactive. Besides, the Potency entry in experiment [2], in experiment [7] and in experiment [13] was “inactive” each time. Besides, the results for the activity change, negative = inhibition in experiment [3] and in experiment [9] were 1.02% (inactive) and 0.988% (inactive), respectively. The Potency in [5] and in experiment [6] was > 20.6 µM (inactive) in each case. The max response was -3.14% in experiment [9] (setting [14]) and -3.66% in [9] (setting [15]).
On to `CN(C)CCCO[C@H]1[C@@H]2OC(C)(C)O[C@@H]2O[C@@H]1[C@H](O)CO`, for which the result in experiment [1], in experiment [4] and in experiment [8] was inactive. Moreover, the Potency result in experiment [2], in [7] and in experiment [13] was “inactive” in each case. Also, the activity change, negative = inhibition was -2.11% (inactive) in experiment [3] and 0.679% (inactive) in experiment [9]. The Potency in experiment [5] and in experiment [6] was > 20.6 µM (inactive) each time. The max response in experiment [9] (setting [14]) is -1.4%; in experiment [9] (setting [15]) it was -0.368%.
For `COc1ccc([C@@H]2CC(=O)c3c(O)cc(O[C@H]4O[C@@H](CO[C@H]5O[C@@H](C)[C@@H](O)[C@@H](O)[C@@H]5O)[C@@H](O)[C@@H](O)[C@@H]4O)cc3O2)cc1O`, the compound was called inactive in [1], in experiment [4], in [8] and in experiment [11]. Moreover, the Potency entry (in [2]; in experiment [7]; in experiment [13]; in experiment [10]; in the experiment with C2A; in the experiment on CP191) was “inactive” throughout. The Potency result with CP256, with CP262, in the experiment with CP268, in the experiment with JCK and in the experiment with SC27B was “inactive” throughout. Moreover, the values for the activity change, negative = inhibition in [3] and in [9] were 6.75% (inactive) and -0.902% (inactive), respectively. Also, the Potency in experiment [5] and in [6] was > 20.6 µM (inactive) throughout. For the same compound, the max response in experiment [9] (setting [14]) was -12%; in [9] (setting [15]), -8.76%. For the same compound, the activity, negative = inhibition in experiment [12] (parasite line A) is 5.87% (inactive); in experiment [12] (parasite line B), -4.16% (inactive).
For the compound `O=C(NC[C@@H](O)CO)c1c(I)c(C(=O)NC[C@@H](O)CO)c(I)c(N(CCO)C(=O)CO)c1I`, the outcome in experiment [1], in [4] and in experiment [11] was inactive. For the same compound, the Potency result (in [2]; in [7]; in experiment [10]; in the experiment with C2A; in the experiment with CP191; with CP256) was “inactive” in each case. For the same compound, the Potency result in the experiment with CP262, with CP268, with JCK and with SC27B was “inactive” throughout. Besides, the figures for the activity change, negative = inhibition in experiment [3] and in [9] were -8.22% (inactive) and -2.29% (inactive), respectively. The Potency in experiment [5] and in [6] was > 20.6 µM (inactive) throughout. The max response in experiment [9] (setting [14]) was -1.01%; in experiment [9] (setting [15]) it was -0.682%. In addition, the figures for the activity, negative = inhibition in experiment [12] (parasite line A) and in [12] (parasite line B) were 7.51% (inactive) and 8.28% (inactive), respectively.
